Most compounds without a hit are left out; they make up all but 22% or so of the library.
CYP2C9 act: human CYP2C9 activators, primary screen, biochemical, luminescence | Cytochrome P450 2C9 (Homo sapiens), P11712 | recombinant CYP2C9, luciferin-H conversion; hits give high values; factor 1 = untreated enzyme, 0 = blocked | activation factor at 5 µM | actives 1.4% (n = 96,000) | AID 1024, 2008;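 active = activation factor of 2 or more for CYP2C9 at a 5 µM dose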;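 also: 0 = sulfaphenazole-blocked wells and 1 = vehicle-only wells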
Target sequence (P11712 whole entry, looked up): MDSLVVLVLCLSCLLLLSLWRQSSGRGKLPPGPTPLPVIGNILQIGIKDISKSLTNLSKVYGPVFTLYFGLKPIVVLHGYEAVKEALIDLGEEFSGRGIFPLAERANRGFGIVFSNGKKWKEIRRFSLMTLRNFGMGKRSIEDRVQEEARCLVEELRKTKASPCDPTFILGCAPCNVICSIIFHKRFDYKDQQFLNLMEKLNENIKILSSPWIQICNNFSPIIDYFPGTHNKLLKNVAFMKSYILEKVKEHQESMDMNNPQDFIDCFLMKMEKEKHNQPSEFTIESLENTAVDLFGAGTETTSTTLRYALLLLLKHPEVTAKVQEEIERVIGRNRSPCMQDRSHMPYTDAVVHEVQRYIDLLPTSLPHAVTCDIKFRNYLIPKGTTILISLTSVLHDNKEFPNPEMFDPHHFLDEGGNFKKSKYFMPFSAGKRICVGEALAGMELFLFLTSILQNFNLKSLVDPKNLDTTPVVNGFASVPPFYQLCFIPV
CYP2C9 inhib: blockers of cytochrome P450 2C9 activity – biochemical, luminescence, ADME assay, primary screen; inhibition, % at 5 µM; AID 777, 2007; actives 20% (n = 96,000); CYP2C9 Supersomes, luciferin-H conversion;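 active = blocking of liver enzyme CYP2C9 beyond about 50% at 5 µM, limit read from the data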
CYP2C19 inh: blockers of cytochrome P450 2C19 activity – biochemical, luminescence, ADME assay, primary screen; P33261; CYP2C19 Supersomes, luciferin-H EGE luminescence, 30 min; inhibition, % at 5 µM; actives 21% (n = 96,000); AID 778, 2007;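 active = CYP2C19 inhibition above a set limit at 5 µM in the primary screen, cut at about 50% in these data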;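 also: plate controls were negative control wells for no effect and 2.5 mM tranylcypromine positive control for full effect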
CYP2C19 activ: human CYP2C19 activators, primary screen, biochemical, luminescence; Cytochrome P450 2C19 (Homo sapiens), P33261; recombinant CYP2C19, luciferin-H EGE luminescence; hits give high values; 0 = fully inhibited enzyme, 1 = untreated enzyme; activation factor at 5 µM; 96,000 tested, under 10 active; AID 1025, 2008;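 active = activation factor of at least 2 at 5 µM in the primary screen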;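 also: 0 = wells with 2.5 mM tranylcypromine and 1 = vehicle-only wells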
Measles CPE: compounds protecting cells from measles virus cytopathic effect, primary screen, measles RdRp inhibitor project, single point, MLSMR library, absorbance | Measles virus-infected cells, CPE protection | AID 841, 2007 | actives 1.5% (n = 140,000) | protection (pct of control), % at 4 µM; in the data active = protection mostly above about 24%, no sharp cut-off; inactive = mostly below about 26%
* hit, by the source's call; x = no result shown.

SMILES	CYP2C9 act	CYP2C9 inhib	CYP2C19 inh	CYP2C19 activ	Measles CPE
COc1ccc(NC(=O)c2cc(OC)c(OC)c(OC)c2Br)cc1OC	x	x	x	x	9
CC1(C)Cc2c(c(N3CCOCC3)nc3sc4c(NCc5ccco5)nnnc4c23)CS1	0.1	93*	61*	0.4	5
Cc1ccc(CSc2nnc(-c3ccncc3)n2C)cc1	0.8	18	73*	0.3	5
CCOC(=O)c1oc2ccccc2c1CSc1nnnn1-c1ccc(OC)cc1	0.9	13	16	0.8	3
CCn1c2ccccc2c2cc(NC(=O)COC(=O)Cc3cn4ccsc4n3)ccc21	1.8	-78	90*	0.1	6
Cc1ccc(S(=O)(=O)N(C)C)cc1NC(=O)CSc1ncc(C(F)(F)F)cc1Cl	x	x	x	x	12
COc1ccc(C(=O)N2CCCC(c3ccccc3)C2)cc1 (stereo unspecified)	1.2	-24	95*	0	3
COc1ccccc1NC(=O)CCCC(=O)OCC(F)(F)C(F)F	2.8*	-182	87*	0.1	9
CCC(C)NC(=O)CN(c1ccc2c(c1)OCO2)S(=O)(=O)c1c(C)n[nH]c1C (stereo unspecified)	0.5	52*	76*	0.2	10
C=C(C)CSc1nc2ncccc2[nH]1	1.1	-13	18	0.8	18
CCOC(=O)c1c(N)sc(C(=O)N2CCCCCC2)c1C	0.7	34	81*	0.2	13
Cc1ccc(-n2c(=O)c3ccc(C(=O)NCc4ccco4)cc3n(Cc3ccccc3C#N)c2=O)cc1	x	x	x	x	11
CCn1c(SCc2ccc(C)cc2)nnc1C1CCN(S(=O)(=O)c2ccc(OC)cc2)CC1	1.8	-78	32	0.7	20
Cc1cc(NC(=O)C2C3C(=O)N(Cc4ccc(Cl)cc4)C(C(=O)NCc4ccccc4)C34C=CC2(C)O4)no1 (stereo unspecified)	0.2	83*	40	0.6	22
Cc1cc(C)c(NC(=O)C2CC(=O)N(c3ccc4c(c3)OCCO4)C2)c(C)c1 (stereo unspecified)	0.8	20	16	0.8	17
CN(C)CCCN1C(=O)C(=O)/C(=C(/O)c2ccc(OCc3ccccc3)cc2)C1c1cccnc1 (stereo unspecified)	1	0	2	1	x
O=C(c1ccc(F)cc1)N1CCN(c2ccc([N+](=O)[O-])c(N3CCCCC3)c2)CC1	0.4	62*	19	0.8	22
O=S(=O)(c1ccccc1Cl)N1CCCC1c1nc(-c2cccc(Cl)c2)no1 (stereo unspecified)	0.5	48	26	0.7	14
CCc1ccc(-c2nc(CSCC(=O)N3CCN(c4ccccn4)CC3)c(C)o2)cc1	0.4	64*	36	0.6	1
CCOC(=O)Cc1csc(NS(=O)(=O)c2ccc(F)cc2)n1	0.5	50*	2	1	1
Cc1nn(Cc2ccc([N+](=O)[O-])cc2)c(=O)n1-c1c(F)cccc1F	1	5	59*	0.4	3
Cc1ccc(-c2nnc(N3CCOCC3)c3ccccc23)cc1S(=O)(=O)NCC1CCCO1 (stereo unspecified)	0.3	71*	47	0.5	12
S=c1[nH]nc(COc2ccccc2)n1/N=C/c1ccc(Br)s1	0.9	12	45	0.6	3
CCCCc1ccc(NC(=O)c2c(C)noc2C)cc1	0.8	17	10	0.9	22
CCCCCOc1ccc(C(=O)NC(C(=O)O)C(C)C)cc1 (stereo unspecified)	1	0	-3	1	22
SMILES	CYP2C9 act	CYP2C9 inhib	CYP2C19 inh	CYP2C19 activ	Measles CPE
Cc1ccc(S(=O)(=O)Cc2nc3ccccc3c(=O)[nH]2)cc1	0.8	24	85*	0.2	11
Cc1ccc(C)c2c1[nH]c1ccccc12	1	3	86*	0.1	11
O=C(NCc1cccs1)c1ccccc1C(=O)NCc1cccs1	0.9	7	35	0.6	14
CSc1nnc(-c2sccc2OCc2ccccc2)n1C	0.7	31	16	0.8	7
CCn1c(SCC(=O)c2cc(C)n(-c3ccc(C(=O)OC)cc3)c2C)nnc1-c1cccnc1	0.6	45	38	0.6	4
O=C(NCC1c2ccccc2CCN1C(=O)CN1CCOCC1)C1CCCCC1 (stereo unspecified)	0.9	10	5	1	24
O=C(CSc1nnnn1-c1ccccc1)c1cc2ccccc2oc1=O	0.4	60*	40	0.6	17
CCOC(=O)C1=C(O)C(Nc2nc3ccccc3s2)(C(F)(F)F)N=C1C (stereo unspecified)	0.6	42	98*	0	22
CCCOC(=O)C1C2C=CC(C3CC23)C1C(=O)OCC(=O)c1ccccc1 (stereo unspecified)	0.3	73*	91*	0.1	7
COc1ccccc1NC(=O)C(C)N1CCN(C/C=C/c2ccccc2)CC1 (stereo unspecified)	0.6	37	60*	0.4	10
O=C(NC(NC(=S)Nc1ccccc1O)C(Cl)(Cl)Cl)c1ccco1 (stereo unspecified)	x	x	x	x	13
CC(C)(C)c1ccc(CN2C3=NCCCN3c3ccccc32)cc1	x	x	x	x	1
Cn1ccnc1SCC(=O)c1ccc(Br)cc1	0.8	15	93*	0.1	25
COC(=O)c1sc(NC(=O)c2cc3c(s2)CCCC3)nc1C	1	0	11	0.9	20
COc1ccccc1-c1cc(C(F)(F)F)n2ncc(S(=O)(=O)c3ccccc3)c2n1	0	97*	38	0.6	4
COc1ccc(CNC(=O)[C@H](C)NC(=O)C2CCN(S(=O)(=O)c3ccc(C)cc3)CC2)cc1	0.7	27	7	0.9	6
C/C(=N\OC(=O)c1ccc(Cl)cc1)c1sc(-c2ccccc2)nc1C	1	-2	-1	1	3
CCOC(=O)Cn1nnc2c(sc3nc4c(c(-c5ccccc5)c32)CCC4)c1=O	1	-1	-14	1.1	14
COc1ccc(CC(=O)Nc2ccc(OC)c(NC(=O)c3ccco3)c2)cc1	0.8	17	11	0.9	7
Cc1ccc(NC(=O)C2CCCN(S(=O)(=O)c3cnc[nH]3)C2)cc1C (stereo unspecified)	0.1	86*	90*	0.1	1
CCCCCOc1ccc(CSCCNC(=S)Nc2ccccc2)cc1	x	x	x	x	7
COc1ccc(CCNC(=O)c2c(O)c3cccc4c3n(c2=O)CC4)cc1OC	0.3	72*	55*	0.4	x
Cc1ccccc1Nc1nc2ccccc2s1	x	x	x	x	43*
CCCS(=O)(=O)c1c(S(=O)(=O)CCC)c2ccccn2c1C(=O)OC	0.5	52*	20	0.8	5
CCCc1nc(SCc2ccccc2Cl)n[nH]1	1.1	-12	31	0.7	21
CCC(=O)n1nc(NCc2ccccc2OC)nc1NCc1ccccc1OC	0.5	52*	36	0.6	12
COc1cc(C2CC(=O)N3CN(c4ccccc4C)CSC3=C2C#N)cc(OC)c1OC (stereo unspecified)	0.4	64*	37	0.6	27
CCOC(=O)C1CCN(C(=O)COC(=O)c2ccc(Br)o2)CC1	0.8	23	24	0.8	3

Compound activity deposited in PubChem BioAssay by several laboratories.
